Assay in all cases: PBM; 200 nM protein, PBS
Holding throughout (settings): dsDNA, one strand shown

The target in assay [1] is NKX2-5 (Homo sapiens, UniProt P52952 125-210, R139K).
Assay [2] addresses HOXA2 (Homo sapiens, UniProt O43364 129-215, R185T).
Assay [3] deals with HOXD13 (Homo sapiens, UniProt P35453 263-343, T313R).
Assay [4] addresses HOXA2 (Homo sapiens, UniProt O43364 129-215, R185K).
For assay [5], the target named is HOXD13 (Homo sapiens, UniProt P35453 263-343).
In assay [6] the target is HOXD13 (Homo sapiens, UniProt P35453 263-343, T313A).
HOXD13 (Homo sapiens, UniProt P35453 263-343, T313A), sequence (P35453 263-343 T313A): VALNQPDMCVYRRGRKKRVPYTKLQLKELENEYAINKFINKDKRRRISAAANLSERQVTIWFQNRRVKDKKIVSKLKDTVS
The target of assay [7] is HOXA2 (Homo sapiens, UniProt O43364 129-215, Y150S).
HOXA2 (Homo sapiens, UniProt O43364 129-215, Y150S), sequence (O43364 129-215 Y150S): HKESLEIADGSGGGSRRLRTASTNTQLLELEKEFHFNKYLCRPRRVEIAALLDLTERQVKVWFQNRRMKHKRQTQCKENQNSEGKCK
The target in assay [8] is HOXA2 (Homo sapiens, UniProt O43364 129-215).
HOXA2 (Homo sapiens, UniProt O43364 129-215), sequence (O43364 129-215): as the sequence (O43364 129-215 Y150S) above, with S22Y counted along it
Assay [9] has as its target NKX2-5 (Homo sapiens, UniProt P52952 125-210).
Assay [10] concerns the target T1, PAX4 (Homo sapiens, UniProt O43316 9-242, R200K).
T1 sequence: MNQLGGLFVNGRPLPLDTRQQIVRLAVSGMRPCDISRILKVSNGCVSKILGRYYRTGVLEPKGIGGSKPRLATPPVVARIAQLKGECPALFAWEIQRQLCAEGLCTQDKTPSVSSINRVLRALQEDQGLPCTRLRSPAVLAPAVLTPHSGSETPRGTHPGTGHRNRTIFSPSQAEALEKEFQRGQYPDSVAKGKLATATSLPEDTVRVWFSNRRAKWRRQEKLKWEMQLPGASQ

Assay [11] deals with PRRX1 (Homo sapiens, UniProt P54821 80-166, F113S).
PRRX1 (Homo sapiens, UniProt P54821 80-166, F113S), sequence (P54821 80-166 F113S): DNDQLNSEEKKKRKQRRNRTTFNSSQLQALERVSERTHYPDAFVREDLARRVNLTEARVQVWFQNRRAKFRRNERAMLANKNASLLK
In assay [12] the target is T2, PAX4 (Homo sapiens, UniProt O43316 9-242).
T2 sequence: T1 sequence with K192R

Assay [13] deals with MSX2 (Homo sapiens, UniProt P35548 130-214, R199I).
MSX2 (Homo sapiens, UniProt P35548 130-214, R199I), sequence (P35548 130-214 R199I): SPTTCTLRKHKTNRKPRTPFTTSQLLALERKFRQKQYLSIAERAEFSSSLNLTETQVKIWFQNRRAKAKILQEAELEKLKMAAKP
Assay [14] has as its target T3, PAX4 (Homo sapiens, UniProt O43316 9-242, R200Q).
T3 sequence: T1 sequence with K192Q

In assay [15] the target is T4, PAX4 (Homo sapiens, UniProt O43316 9-242, F177V).
T4 sequence: T1 sequence with F169V, K192R

Assay [16] concerns the target MSX2 (Homo sapiens, UniProt P35548 130-214).
Assay [17] concerns the target T5, PAX4 (Homo sapiens, UniProt O43316 9-242, F177Y).
T5 sequence: T1 sequence with F169Y, K192R

The target in assay [18] is MSX2 (Homo sapiens, UniProt P35548 130-214, F161Y).
MSX2 (Homo sapiens, UniProt P35548 130-214, F161Y), sequence (P35548 130-214 F161Y): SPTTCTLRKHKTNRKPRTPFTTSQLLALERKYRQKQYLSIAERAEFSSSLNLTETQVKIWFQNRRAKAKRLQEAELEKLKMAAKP
In assay [19] the target is T6, PAX4 (Homo sapiens, UniProt O43316 9-242, R227W).
T6 sequence: T1 sequence with K192R, R219W

The target of assay [20] is PRRX1 (Homo sapiens, UniProt P54821 80-166).
PRRX1 (Homo sapiens, UniProt P54821 80-166), sequence (P54821 80-166): as the sequence (P54821 80-166 F113S) above, with S34F counted along it
Assay [21] concerns the target T7, SIX6 (Homo sapiens, UniProt O95475 114-200, L167I).
T7 sequence: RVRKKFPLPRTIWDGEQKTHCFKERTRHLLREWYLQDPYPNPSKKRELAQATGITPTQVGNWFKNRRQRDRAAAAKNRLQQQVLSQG

The target in assay [22] is T8, SIX6 (Homo sapiens, UniProt O95475 114-200, L143V).
T8 sequence: T7 sequence with L30V, I54L

Assay [23] addresses T9, SIX6 (Homo sapiens, UniProt O95475 114-200, H141N).
T9 sequence: T7 sequence with H28N, I54L

The target in assay [24] is T10, SIX6 (Homo sapiens, UniProt O95475 114-200, T165P).
T10 sequence: T7 sequence with T52P, I54L

The target of assay [25] is T11, SIX6 (Homo sapiens, UniProt O95475 114-200, L167M).
T11 sequence: T7 sequence with I54M

For assay [26], the target named is T12, SIX6 (Homo sapiens, UniProt O95475 114-200, L143M).
T12 sequence: T7 sequence with L30M, I54L

For assay [27], the target named is T13, SIX6 (Homo sapiens, UniProt O95475 114-200, L143I).
T13 sequence: T7 sequence with L30I, I54L

Assay [28] deals with T14, SIX6 (Homo sapiens, UniProt O95475 114-200, T165G).
T14 sequence: T7 sequence with T52G, I54L

Assay [29] concerns the target T15, SIX6 (Homo sapiens, UniProt O95475 114-200, T139Q).
T15 sequence: T7 sequence with T26Q, I54L

For assay [30], the target named is T16, SIX6 (Homo sapiens, UniProt O95475 114-200, T165A).
T16 sequence: T7 sequence with T52A, I54L

Assay [31] has as its target T17, SIX6 (Homo sapiens, UniProt O95475 114-200, L167V).
T17 sequence: T7 sequence with I54V

For assay [32], the target named is T18, SIX6 (Homo sapiens, UniProt O95475 114-200).
T18 sequence: T7 sequence with I54L

Assay [33] addresses T19, SIX6 (Homo sapiens, UniProt O95475 114-200, T165I).
T19 sequence: T7 sequence with T52I, I54L

Substitutions are numbered along the chain they refer to.

The values below come from PMC11006913.

NKX2-5 (Homo sapiens, UniProt P52952 125-210, R139K), sequence (P52952 125-210 R139K): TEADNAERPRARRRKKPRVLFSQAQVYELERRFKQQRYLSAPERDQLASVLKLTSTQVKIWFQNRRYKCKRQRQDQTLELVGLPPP
NKX2-5 (Homo sapiens, UniProt P52952 125-210), sequence (P52952 125-210): as the sequence (P52952 125-210 R139K) above, with K15R counted along it
HOXA2 (Homo sapiens, UniProt O43364 129-215, R185K), sequence (O43364 129-215 R185K): as the sequence (O43364 129-215 Y150S) above, with S22Y, R57K counted along it
HOXA2 (Homo sapiens, UniProt O43364 129-215, R185T), sequence (O43364 129-215 R185T): as the sequence (O43364 129-215 Y150S) above, with S22Y, R57T counted along it
HOXD13 (Homo sapiens, UniProt P35453 263-343, T313R), sequence (P35453 263-343 T313R): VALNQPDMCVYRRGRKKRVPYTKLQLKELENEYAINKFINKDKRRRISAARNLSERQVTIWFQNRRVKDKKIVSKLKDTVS
HOXD13 (Homo sapiens, UniProt P35453 263-343), sequence (P35453 263-343): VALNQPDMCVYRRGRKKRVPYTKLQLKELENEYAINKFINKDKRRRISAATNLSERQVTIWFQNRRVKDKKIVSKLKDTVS
MSX2 (Homo sapiens, UniProt P35548 130-214), sequence (P35548 130-214): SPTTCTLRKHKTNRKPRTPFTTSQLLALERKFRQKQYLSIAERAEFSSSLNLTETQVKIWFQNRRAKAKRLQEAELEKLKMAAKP

For CAGCCCGG, the binding signal with NKX2-5 [1] is 8.37 upbm affinity estimate (log intensity, higher = more binding, comparable within an allelic series); with HOXA2 [2], 7.16 upbm affinity estimate (log intensity, higher = more binding, comparable within an allelic series); with HOXD13 [3], 9.5 upbm affinity estimate (log intensity, higher = more binding, comparable within an allelic series); with HOXA2 [4] it was 10.1 upbm affinity estimate (log intensity, higher = more binding, comparable within an allelic series); with HOXD13 [5], 9.67 upbm affinity estimate (log intensity, higher = more binding, comparable within an allelic series); with HOXD13 [6], 9.74 upbm affinity estimate (log intensity, higher = more binding, comparable within an allelic series). Besides, the binding signal was 10.3 upbm affinity estimate (log intensity, higher = more binding, comparable within an allelic series) in the assay with HOXA2 [7]; 7.06 upbm affinity estimate (log intensity, higher = more binding, comparable within an allelic series) in the assay with HOXA2 [8]; 8.35 upbm affinity estimate (log intensity, higher = more binding, comparable within an allelic series) in the assay with NKX2-5 [9].
CCGCCTCC: the binding signal with NKX2-5 [1] was 8.96 upbm affinity estimate (log intensity, higher = more binding, comparable within an allelic series); in the assay with PAX4 [10], 9.24 upbm affinity estimate (log intensity, higher = more binding, comparable within an allelic series); with PRRX1 [11], 9.25 upbm affinity estimate (log intensity, higher = more binding, comparable within an allelic series); with PAX4 [12], 9.34 upbm affinity estimate (log intensity, higher = more binding, comparable within an allelic series); with MSX2 [13], 9.48 upbm affinity estimate (log intensity, higher = more binding, comparable within an allelic series); with PAX4 [14] it was 9.3 upbm affinity estimate (log intensity, higher = more binding, comparable within an allelic series). The binding signal with PAX4 [15] is 9.19 upbm affinity estimate (log intensity, higher = more binding, comparable within an allelic series); with MSX2 [16], 9.45 upbm affinity estimate (log intensity, higher = more binding, comparable within an allelic series); with PAX4 [17], 9.18 upbm affinity estimate (log intensity, higher = more binding, comparable within an allelic series); with MSX2 [18], 9.54 upbm affinity estimate (log intensity, higher = more binding, comparable within an allelic series); with PAX4 [19], 9.29 upbm affinity estimate (log intensity, higher = more binding, comparable within an allelic series); with PRRX1 [20], 9.06 upbm affinity estimate (log intensity, higher = more binding, comparable within an allelic series). Also, in the assay with NKX2-5 [9], the binding signal is 9 upbm affinity estimate (log intensity, higher = more binding, comparable within an allelic series).
With CCCTCCGG, the binding signal was 8.58 upbm affinity estimate (log intensity, higher = more binding, comparable within an allelic series) with NKX2-5 [1]; 9.04 upbm affinity estimate (log intensity, higher = more binding, comparable within an allelic series) in the assay with SIX6 [21]; 8.92 upbm affinity estimate (log intensity, higher = more binding, comparable within an allelic series) with SIX6 [22]; 9.12 upbm affinity estimate (log intensity, higher = more binding, comparable within an allelic series) with SIX6 [23]; 8.9 upbm affinity estimate (log intensity, higher = more binding, comparable within an allelic series) in the assay with SIX6 [24]; 9.06 upbm affinity estimate (log intensity, higher = more binding, comparable within an allelic series) with SIX6 [25]. The binding signal in the assay with SIX6 [26] was 8.95 upbm affinity estimate (log intensity, higher = more binding, comparable within an allelic series); in the assay with SIX6 [27], 8.91 upbm affinity estimate (log intensity, higher = more binding, comparable within an allelic series); with SIX6 [28] it was 9.05 upbm affinity estimate (log intensity, higher = more binding, comparable within an allelic series); in the assay with HOXA2 [2], 7.03 upbm affinity estimate (log intensity, higher = more binding, comparable within an allelic series); with SIX6 [29], 9.08 upbm affinity estimate (log intensity, higher = more binding, comparable within an allelic series); in the assay with SIX6 [30] it was 9.09 upbm affinity estimate (log intensity, higher = more binding, comparable within an allelic series). For the same sequence, the binding signal is 10.1 upbm affinity estimate (log intensity, higher = more binding, comparable within an allelic series) with HOXA2 [4]; 9.06 upbm affinity estimate (log intensity, higher = more binding, comparable within an allelic series) with SIX6 [31]; 9.06 upbm affinity estimate (log intensity, higher = more binding, comparable within an allelic series) in the assay with SIX6 [32]; 9.01 upbm affinity estimate (log intensity, higher = more binding, comparable within an allelic series) with SIX6 [33]; 10.3 upbm affinity estimate (log intensity, higher = more binding, comparable within an allelic series) with HOXA2 [7]; 6.99 upbm affinity estimate (log intensity, higher = more binding, comparable within an allelic series) with HOXA2 [8]. Further, in the assay with NKX2-5 [9], the binding signal was 8.53 upbm affinity estimate (log intensity, higher = more binding, comparable within an allelic series).
